Most compounds without a hit are left out; they make up all but 27% or so of the library.
CYP2C9 activ: increases human cytochrome P450 2C9 activity; 96,000 tested, 1.4% active; P11712; activation factor at 5 µM; AID 1024; recombinant CYP2C9, luciferin-H conversion, luminescence; active compounds read high; factor 1 = untreated enzyme, 0 = blocked;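 active means activation factor of 2 or more for CYP2C9 at a 5 µM dose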;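 further: 0 = sulfaphenazole-blocked wells and 1 = vehicle-only wells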
Target sequence (P11712 whole entry, looked up): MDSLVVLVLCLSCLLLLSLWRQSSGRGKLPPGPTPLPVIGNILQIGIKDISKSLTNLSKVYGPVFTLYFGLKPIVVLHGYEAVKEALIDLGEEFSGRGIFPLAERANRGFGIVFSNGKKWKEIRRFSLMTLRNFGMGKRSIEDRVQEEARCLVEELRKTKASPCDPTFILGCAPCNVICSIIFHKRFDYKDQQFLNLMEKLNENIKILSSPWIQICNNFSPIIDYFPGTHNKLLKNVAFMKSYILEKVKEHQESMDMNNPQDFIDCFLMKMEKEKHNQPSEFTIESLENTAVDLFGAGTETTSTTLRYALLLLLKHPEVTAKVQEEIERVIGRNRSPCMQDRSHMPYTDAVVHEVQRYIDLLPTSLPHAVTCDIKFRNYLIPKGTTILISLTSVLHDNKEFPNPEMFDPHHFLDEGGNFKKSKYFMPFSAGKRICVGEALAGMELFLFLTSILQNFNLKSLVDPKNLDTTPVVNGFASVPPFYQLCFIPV
CYP2C19 inhib: inhibitors of human CYP2C19. AID 778. CYP2C19 Supersomes, luciferin-H EGE luminescence, 30 min. inhibition, % at 5 µM. 96,000 tested, 21% active;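 active means CYP2C19 inhibition above a set limit at 5 µM in the primary screen, cut at about 50% in these data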;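 further: plate controls were negative control wells for no effect and 2.5 mM tranylcypromine positive control for full effect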
CYP2C19 activ: activators of human cytochrome P450 2C19; recombinant CYP2C19, luciferin-H EGE luminescence; active compounds read high; 0 = fully inhibited enzyme, 1 = untreated enzyme; 96,000 tested, under 10 active; activation factor at 5 µM;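 active means activation factor of at least 2 at 5 µM in the primary screen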;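 further: 0 = wells with 2.5 mM tranylcypromine and 1 = vehicle-only wells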
Cav32 inh: blocks human Cav3.2 T-type calcium channel | B-score at 10 µM | Cav3.2-expressing cells, Fluo-4 calcium fluorescence FDSS; active compounds read low | AID 449739 | 100,000 tested, 4% active;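 active means single-dose well whose peak fluorescence ratio is a statistical outlier from its plate by either plate-standardised score or position-corrected B-score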
CYP2C9 inh: inhibitors of human CYP2C9; P11712; CYP2C9 Supersomes, luciferin-H conversion, luminescence; inhibition, % at 5 µM; 96,000 tested, 20% active; AID 777;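 active means blocking of liver enzyme CYP2C9 beyond about 50% at 5 µM, limit read from the data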
* = called active by the depositor; . = not tested or not shown.

SMILES	CYP2C9 activ	CYP2C19 inhib	CYP2C19 activ	Cav32 inh	CYP2C9 inh
CSc1nc(-c2ccco2)nn1S(=O)(=O)c1ccc(C)cc1	0.3	68*	0.3	-0.93	70*
Cn1c(=O)c(-c2cc(Br)ccc2N)nc2ccccc21	0.5	93*	0.1	.	52*
CN(C)C(=O)c1ccccc1-c1ccccc1	0.9	23	0.8	-0.04	6
O=C(Nc1ccc(Cl)c(Cl)c1)N(CCCN1CCOCC1)Cc1cccs1	0.2	89*	0.1	-0.54	84*
CCOC(=O)c1[nH]c(C)c(/C(O)=C2\C(=O)C(=O)N(CCCN(C)C)C2c2ccncc2)c1C (stereo unspecified)	1.1	-7	1.1	-0.01	-6
Cc1ccc(NC(=O)CSc2nnc(CCCCCNC(=O)OC(C)(C)C)o2)c(C)c1	.	.	.	-0.16	.
CCC(C)NC(=O)C1c2ccccc2C(=O)N(c2ccc(OC)cc2)C1c1ccc(OC)cc1 (stereo unspecified)	0.8	0	1	-0.74	15
COCCN(CCOC)c1nc(S(=O)(=O)c2ccc(C)cc2)c(Cl)s1	0.4	81*	0.2	-1.2	56*
CCOC(=O)C(C(=O)Nc1nc2ccccc2s1)C1CCCCC1 (stereo unspecified)	0.1	38	0.6	-7.8*	92*
CCOC(=O)CCS(=O)(=O)c1nc(-c2ccccc2)cc(C(F)(F)F)n1	0.7	42	0.6	0.33	28
O=C(CSc1cccc[n+]1[O-])c1cc2ccccc2o1	1.1	7	0.9	-0.0058	-5
CCOc1ccc(NC(=O)C(=O)NCCCn2ccnc2)cc1	0.4	73*	0.3	2.8	60*
CCOC(=O)Cn1c(C)c(C#N)c2ccccc21	0.5	57*	0.4	0.029	50*
C/C(=N\NC(=O)c1ccc(OC2CCCC2)cc1)c1ccc(C)s1	1	7	0.9	0.74	3
COc1ccc(C2C(C(N)=O)=C(C)Nc3nc(-c4ccccc4OC)nn32)cc1OC (stereo unspecified)	1	0	1	-0.86	3
CC(=NC(C)C)C1=C(O)CCC1=O	0.9	1	1	-0.24	13
CC(=O)Nc1ccc(-c2nnc(SCc3ccc(C)cc3)n2C)cc1	1	14	0.9	0.074	3
COc1ccccc1Nc1nc(N)nc(CN2CCc3ccccc3C2)n1	.	.	.	-0.38	.
CCOC(=O)Cn1c(C)c(Br)c(=O)c2cccc(C)c21	1	-5	1.1	-0.82	-4
CCOc1ccc(-n2nnnc2SCC(=O)c2ccccc2)cc1	1	8	0.9	0.53	-2
CCCc1[nH]nc2c1C(C1CCCCC1)C(C#N)=C(N)O2 (stereo unspecified)	0.8	40	0.6	.	22
COc1cccc(CNn2c(-c3cccc(C)c3)nc3ccccc3c2=O)c1	0	98*	0	-2.4	98*
O=C(CN1CCN(Cc2ccc3c(c2)OCO3)CC1)Nc1ccc2c(c1)OCCO2	0.8	15	0.8	-0.011	24
NCCCCCc1nnc(SCC(=O)c2ccc(Cl)cc2)o1	0.2	59*	0.4	-0.018	75*
COc1cccc(-c2nnc(SCC(=O)Nc3ccc(S(N)(=O)=O)cc3)n2C)c1	0.6	3	1	-0.041	38
SMILES	CYP2C9 activ	CYP2C19 inhib	CYP2C19 activ	Cav32 inh	CYP2C9 inh
COc1ccc(-c2cc(C(=O)OCC(=O)Nc3cc(C)on3)c3ccccc3n2)cc1OC	0.5	53*	0.5	0.1	46
COc1ccc(NC(=S)NCCc2ccccc2)c(OC)c1	0.8	90*	0.1	-0.03	16
Cc1cc(C)n2c(SCC(=O)Nc3ccc(Cl)cn3)nnc2n1	0.8	36	0.6	-0.32	16
O=c1cc(O)n(-c2ccc(Cl)cc2)c(=S)[nH]1	0.6	12	0.9	.	43
Fc1ccc(-c2nnc(NC3=NCCCCC3)o2)cc1	0.7	56*	0.4	.	28
COc1ccc(C(=O)Nc2ccc(S(=O)(=O)Nc3cc(C)nc(C)n3)cc2)c(OC)c1	0.6	-4	1	0.17	37
COc1nc2c(C)cccc2cc1-c1noc(-c2ccncc2)n1	0.5	63*	0.4	.	50
CCCn1c(CCC(=O)Nc2ccccc2Cc2ccccc2)nc2cc(S(=O)(=O)N3CCOCC3)ccc21	0.2	28	0.7	-9.6*	75*
CS(=O)(=O)N(CC(=O)NCc1ccc2c(c1)OCO2)c1ccccc1	1	26	0.7	0.21	-2
CC(C)n1nnnc1SCC(=O)N1CCOCC1	1	5	1	-0.078	0
CCOc1ccccc1C1C(C(=O)Nc2ccccc2OC)=C(C)Nc2nc(CCCO)nn21 (stereo unspecified)	0.7	37	0.6	0.49	25
COC(=O)C1=C(C(=O)OC)[C@@H]2N(C)c3ccccc3[C@@]23C[C@@H](C(=O)OC)N(C(=O)COCc2ccccc2)C3=N1	.	.	.	0.042	.
COc1cccc(CN(Cc2cccnc2)S(=O)(=O)c2ccc(-n3cnnn3)c(C)c2)c1OC	0.6	78*	0.2	0.75	44
COC(=O)Nc1ccc(S(=O)(=O)N2CCCC(C(=O)Nc3cccc4c3OCCO4)C2)cc1 (stereo unspecified)	0.2	64*	0.4	-0.88	83*
CN1CCOCCOCCN(C)C1=O	1	6	0.9	0.61	0
O=C(NCc1ccc2c(c1)OCO2)c1ccc(-c2ccc(Cl)cc2)o1	0	23	0.8	-2.7	100*
N#CC1=C(N)Oc2c(ccc3ccccc23)C1c1cccs1 (stereo unspecified)	0.5	46	0.5	-2.7	54*
C=CCOC(=O)C1=C[C@@H](c2ccc(Br)cc2)C[C@@H](OCc2ccc(CO)cc2)O1	.	.	.	-1.1	.
CC(C)OCC(O)CS(=O)Cc1ccccc1 (stereo unspecified)	1.1	10	0.9	0.9	-12
Cc1ccnc(NC(=O)CCC(=O)N(CC(=O)NC2CCCCC2)c2ccc3c(c2)OCO3)c1	0.2	41	0.6	-4.5*	75*
O=C(CSc1nnc2ccccn12)Nc1ccccc1C(=O)NC1CC1	1	-5	1.1	-0.76	3
CCCS(=O)(=O)N1CCC(C(=O)NCc2ccccc2Cl)CC1	1.6	-2	1	0.93	-60
Brc1ccc2c(c1)CNc1c(ncnc1N1CCOCC1)O2	0.4	98*	0	1.2	58*
Cc1csc(NC(=O)CNC(=O)OCc2ccccc2)n1	1	0	1	0.25	0
CCC(=O)Nc1ccc2oc(-c3cccc(C)c3)nc2c1	1.2	83*	0.2	1.8	-23
O=C(Nn1cnnc1)C(Sc1ccccc1)c1ccccc1 (stereo unspecified)	0.3	61*	0.4	0.82	74*
CCOC(=O)N1CCC(NC(=O)CSCc2nc(-c3cccc(OC)c3)oc2C)CC1	0.3	57*	0.4	1.9	67*
N#CCSc1nc2ccccc2c(=O)n1CCC(=O)NC1CCCCC1	1.2	97*	0	0.94	-25
CCOC(=O)Cn1cnc2c(C#N)c3n(c2c1=O)CCCCC3	1	2	1	0.58	4

Screens as filed in PubChem.
